Gal4-VP16 FLuc = VP16 counterscreen qHTS for inhibitors of ROR gamma transcriptional activity. Drosophila S2 Gal4-VP16 UAS-luciferase, luminescence, 20 h. Potency, µM (top dose mostly 53.6 µM), inactives show top-dose activity, negative = inhibition, actives largely listed as inhibitors. 310,000 compounds, 3.5% hits. AID 2546, 2010;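 also: Gal4-VP16 expression switched on by copper sulfate through the metallothionein promoter; % is scaled to controls: 0 for no effect and ±100 for the full control effect; nearly all actives have a fitted effect of over 50% in size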
ATXN viability = Viability Counterscreen for Primary qHTS for Inhibitors of ATXN expression. Potency, µM (series often up to 56.7 µM), most hits filed as cytotoxic. S2 cells (HEK-293 line with an ATXN2-luciferase reporter) viability, CellTiter-Fluor protease fluorescence, 24 h. 400,000 compounds, 0.49% hits; also: nearly all actives have a fitted effect of over 40% in size
RORgamma inh = qHTS for inhibitors of ROR gamma transcriptional activity. Potency, µM (top dose mostly 53.6 µM), without a hit: top-dose activity change, negative = inhibition, hits mostly inhibitors. 310,000 compounds, 5.4% hits. AID 2551, 2010. Nuclear receptor ROR-gamma (Mus musculus), P51450. Drosophila S2 Gal4-RORgamma UAS-luciferase reporter, 20 h; also: % is scaled to controls: 0 for no effect and ±100 for the full control effect; nearly all actives have a fitted effect of over 60% in size
Target sequence (P51450 whole entry, looked up, the tested form may be a part): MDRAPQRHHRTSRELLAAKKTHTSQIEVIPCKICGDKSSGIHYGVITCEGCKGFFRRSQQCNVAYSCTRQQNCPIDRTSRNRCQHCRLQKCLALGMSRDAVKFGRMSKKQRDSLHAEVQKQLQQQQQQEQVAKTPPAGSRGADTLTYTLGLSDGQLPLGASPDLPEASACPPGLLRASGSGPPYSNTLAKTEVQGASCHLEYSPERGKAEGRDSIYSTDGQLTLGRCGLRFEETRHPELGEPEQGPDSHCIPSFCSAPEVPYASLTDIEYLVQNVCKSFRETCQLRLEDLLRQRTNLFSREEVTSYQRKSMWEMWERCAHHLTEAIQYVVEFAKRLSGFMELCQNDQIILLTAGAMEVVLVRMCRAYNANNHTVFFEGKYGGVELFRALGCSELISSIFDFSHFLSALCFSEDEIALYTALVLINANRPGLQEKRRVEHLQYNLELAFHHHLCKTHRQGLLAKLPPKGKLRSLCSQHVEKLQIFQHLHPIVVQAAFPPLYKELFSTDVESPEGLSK
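Stable Schneider cell line, Gal4 DNA-binding domain fused to ROR gamma, UAS-luciferase. Cmpd 1 hr RT → CuSO4 700 uM final → 20 hr RT → luciferase reagent 10 min → luminescence.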
TGFb inhibitor = qHTS for Inhibitors of TGF-b. 410,000 compounds, 1.2% hits. Potency, µM (series often up to 46.1 µM), without a hit: at the top dose activity, negative = inhibition, usual class: inhibitors. AID 588855, 2011. HepG2 CAGA-GFP TGF-b/SMAD3 reporter, GFP fluorescence, 18 h; TGF-beta stimulated, 500 pg/mL final; also: % is scaled to controls: 0 for no effect and ±100 for the full control effect; nearly all actives have a fitted effect of over 65% in size
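HEPG2 CAGA-GFP, 1000 cells/well; 2 h settle, 37 C; cpd via pin tool; TGF-b 500 pg/mL final; 18 h, 37 C; GFP imaging ex488/em500-530; %Activity normalised to -TGF-b and +DMSO controls; CRC fit, curve class.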
ATXN2 expr inh = Primary qHTS for Inhibitors of ATXN expression | 360,000 compounds, 0.72% hits | HEK-293 ATXN2-luciferase reporter, luminescence, 24 h | Potency, µM (top dose mostly 57 µM), inactives show at the top dose activity change, negative = inhibition, actives largely listed as inhibitors; also: % is scaled to controls: 0 for no effect and ±100 for the full control effect; nearly all actives have a fitted effect of over 55% in size
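ATXN2-luciferase reporter cells (luciferase flanked by upstream and downstream ATXN2 gene portions) were treated 24 h at 37 °C with compounds at up to 57 uM. SteadyGlo luminescence gave expression; GF-AFC fluorescence gave viability.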
HepG2 viability = qHTS for Inhibitors of TGF-b: Cytotox Counterscreen; Potency, µM (series often up to 46.1 µM), for the others: at the top dose activity change, negative = cytotoxicity, hits mostly cytotoxic; 410,000 compounds, 0.76% hits; HepG2 CAGA-GFP viability, ATP luminescence, 18 h; AID 588856, 2011
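HepG2 CAGA-GFP cells (1000/well, DMEM with 1% FBS) received compound, then TGF-beta at 500 pg/mL final, and were incubated 18 hours at 37 degrees C. Viability was read by CellTiter-Glo luminescence. Media-only wells were set as complete cell-killing and DMSO as no toxicity.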
* marks the source's active call; other numbers are inactive results; i = inactive; ? = inconclusive; nt = not tested or not shown; [ ] = dose if it differs, or a comment. Compounds with a hit are over-represented: about 6.3% of the library has one in this group of screens. Calls follow the shape of the dose curve; as a rule, active = well fitted curve in the direction sought with a large enough effect; inconclusive = small, poorly fitted or top-dose-only effect, or another doubt; inactive = no such curve, though single readings can be large; an effect the other way counts as inactive or inconclusive. Potency is read from the fitted curve at half-maximal effect.

SMILES	Gal4-VP16 FLuc	ATXN viability	RORgamma inh	TGFb inhibitor	ATXN2 expr inh	HepG2 viability
CC(CNC(=O)c1nnc(Cc2ccc(F)cc2)o1)c1ccccc1 (configuration not stated)	nt	i	nt	-0.1%	-5.5%	-7.5%
CC(C)(C)C(=O)Nc1cc(C(F)(F)F)ccc1N1CCOCC1	-5.8%	i	?	-1.6%	-11.8%	-10.5%
Cc1noc(C)c1-c1ccc2ncnc(NCc3cccn3C)c2c1	7.3%	nt	-2.1%	nt	nt	nt
COc1ccccc1-c1cc(C(F)(F)F)nc(S(=O)(=O)CCCC(=O)O)n1	?	?	?	17.8µM*	?	-45.9%
C=CC(=O)N1CCc2ccc(-n3c(=O)ccc4cnc5ccc(-c6cnn(C)c6)cc5c43)cc21	nt	nt	nt	nt	15.3µM*	nt
CCOc1ccc(OCc2ccc(C(=O)O)o2)cc1	14.8%[0.365 µM]	i	10µM*	-8.4%	?	-1.0%
CC(Sc1cccc[n+]1[O-])C(=O)Nc1cccc([N+](=O)[O-])c1 (configuration not stated)	-16.3%	i	24.9%	-22.8%	22.4%	-44.7%
Cc1nc2cc(-c3cccc(F)c3)nn2c(C)c1CCC(=O)NC(C)CCc1ccco1 (configuration not stated)	-2.3%	i	11.2µM*	?	?	-42.1%
O=C(CN1C(=O)c2ccccc2C1=O)NCC1Cc2cccc(-c3ncccn3)c2O1 (configuration not stated)	nt	i	nt	nt	nt	nt
CCOc1ccc(N2CC(c3nc4ccccc4n3Cc3ccccc3F)CC2=O)cc1 (configuration not stated)	nt	i	nt	?	13.9%	-69.1%
CCOc1ccc(CC2S/C(=N/c3ccccn3)NC2=O)cc1 (configuration not stated)	5.01µM*	i	3.16µM*	?	13.9%	-8.9%
COc1ccc(OC)c(-c2csc(CCn3nc(C)cc3C)n2)c1	4.5%	i	14.1µM*	-3.4%	-4.5%	-3.3%
COC1C(O)CC(=O)OC(C)C/C=C/C=C/[C@@H](OC2CCC(N(C)C)C(C)O2)C(C)C[C@@H](CC=O)[C@@H]1O[C@H]1OC(C)[C@H](O[C@@H]2C[C@@](C)(O)C(O)C(C)O2)C(N(C)C)C1O (some centres not stated)	-10.0%	nt	-5.1%	nt	nt	nt
O=C(NNc1nc2ccccc2s1)c1ccc(F)cc1	1.26µM*	i	0.562µM*	-11.0%	3.0%	-58.1%
Cn1c(=O)c2[nH]c(Cc3ccsc3)nc2n(C)c1=O	nt	i	nt	14.2%	6.9%	-17.5%
Cc1ccc(C(=O)CC2(O)C(=O)N(CCc3ccccc3)c3ccc(Cl)cc32)cc1 (configuration not stated)	nt	?	nt	17.8µM*	?	11.2µM*
O=C(O)CNS(=O)(=O)c1ccc(Br)s1	-5.3%	i	2.4%	-2.1%	0.7%	-2.5%
COc1c(Cl)cc(Cl)cc1/C=C/C(=O)c1ccc(NC(=O)c2cccs2)cc1	?	15.8µM*	?	?	12.6µM*	-98.5%
Cc1ccc(N=Nc2c(C)[nH]n(C(N)=S)c2=O)cc1C	1.12µM*	i	0.224µM*	-5.0%	123.3%	-1.8%
CCc1nc2c(OCc3ccc(F)cc3)cccn2c1N(C)C(=O)COc1ccccc1	nt	i	nt	?	-8.1%	-30.8%
C#CCOCCOCCOCCNc1nc(N2CCN(C(=O)CCCCCCCCCCNC(=O)[C@H](CO)n3cc(CCCSC)nn3)CC2)nc(N2CCN(C(=O)CCCCCCCCCCNC(=O)[C@H](CCCN=C(N)N)n3cc(C[C@@H](C)CC)nn3)CC2)n1	nt	11.2µM*	nt	?	11.2µM*	10µM*
Cc1oc2ncn(CC(C)C)c(=O)c2c1C(=O)Nc1cc(F)ccc1F	nt	?	nt	-5.2%	35.5µM*	3.5%
O=C(Cc1cccc2ccccc12)Nc1ccc(Br)cc1C(=O)O	4.2%	nt	-21.0%[1.91 µM]	-23.2%	nt	14.1µM*
COC(=O)c1cc2oc(C)cc2n1Cc1ccccc1Cl	nt	?	nt	-16.6%	-8.0%	-29.9%
O=C(CCN1C(=O)S/C(=C\c2ccccc2)C1=O)NCCCn1ccnc1	3.5%	i	21.5%	9.5%	19.2%	-7.0%
SMILES	Gal4-VP16 FLuc	ATXN viability	RORgamma inh	TGFb inhibitor	ATXN2 expr inh	HepG2 viability
COc1cccc(CNCCc2c[nH]c3ccccc23)c1OCc1ccccc1	-18.8%	i	7.7%	?	?	11.2µM*
FC(F)(F)c1cccc(Cc2noc(CN3CCCCC3c3ccccn3)n2)c1 (configuration not stated)	-7.6%	i	22.4µM*	-14.9%	-13.5%	-28.7%
FC(F)(F)c1ccc2c(c1)[nH]c(=S)n2C1CC1	?	i	1.41µM*	-5.8%	nt	-5.2%
CCOc1ccc2nc(N3C(=O)/C(=C/c4ccccc4)NC3=S)sc2c1	1.12µM*	i	1.26µM*	-18.7%	25.9%	-12.7%
Cc1cc(C)cc(NC(=S)NC(=O)Cc2ccccc2)c1	nt	i	nt	?	5.0%	-28.6%
CCOC(=O)c1c(C)[nH]sc1=S	?	i	6.31µM*	15.3%	-1.1%	17.1%
O=C1C2C3C=CC(C3)C2C(=O)N1c1cccc2ccccc12 (configuration not stated)	-5.6%	i	-10.4%	0.0%	-2.5%	-0.1%
O=C(NC(=S)Nc1ccc(F)cc1)C1CCCCC1	10µM*	i	8.91µM*	-17.2%	33.2%	-17.4%
CN(C)c1ncc2nc(CCc3ccccc3)c(=O)n(C[C@H]3CCCO3)c2n1	12.6%	nt	?	nt	nt	nt
COC1CCC(N(C(=O)C2CCC(C)CC2)c2cc(C3=CCCCC3)sc2C(=O)O)CC1 (configuration not stated)	nt	nt	nt	nt	-0.9%	nt
CC1CC(C)CN(CCCNS(=O)(=O)c2cc(Br)cc3c2N(C(=O)C2CC2)CC3)C1 (configuration not stated)	-6.2%	i	-20.7%	10.7%	-16.2%	3.98µM*
CCn1c(=O)c2c(nc(C=Cc3ccc(OC)c(OC)c3)n2C)n(CC)c1=O	nt	i	nt	nt	?	nt
Cc1ccc(NC(=O)CCSc2ccccc2)c(C)c1	10.5%	nt	21.7%	nt	nt	nt
OC(CN1CCCCC1)c1ccccc1 (configuration not stated)	nt	nt	nt	-27.1%	nt	-39.9%
C=CCNC(=S)NNc1nc2sc3c(c2c(=O)[nH]1)CC(C)(C)OC3	10µM*	i	5.62µM*	4.9%	5.3%	-35.6%
CCC1CN(CCNC(=O)c2ccccc2-n2cccn2)Cc2cc(OC)ccc2O1 (configuration not stated)	nt	i	nt	nt	nt	nt
Cc1ccc(NS(=O)(=O)c2ccc3[nH]c4c(c3c2)CCCC4)c(C)c1	nt	?	nt	?	?	-98.8%
C[C@@H]1CN([C@H](C)CO)C(=O)c2c(c3ccccc3n2C)-c2ccccc2CO[C@H]1CN(C)S(=O)(=O)c1cn(C)cn1	nt	i	nt	5.6%	9.1%	1.8%
COc1ccc(C(=O)CCN(C)C)c2ccccc12	nt	nt	nt	6.31µM*	nt	-103.2%
